High-throughput results deposited in PubChem by National Center for Advancing Translational Sciences (NCATS).
Chronic BCR inh = chronic active BCR signaling inhibition | hit rate 0.05% among 340,000 | AID 493014 | Potency, µM (titrated, usually from 46.1 µM), for inactives: top-dose activity change, negative = inhibition, most hits filed as inhibitors | ABC-DLBCL IkBa-CBG/CBR reporter, luminescence ratio, 4 h; active = well fitted inhibition curve with a large enough effect in the signal ratio, with a control signal flat, not every such curve was filed as active; inconclusive = small, poorly fitted or top-dose-only effect, or effect the other way, or a change in a side signal; the % refers to the signal ratio;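 also: potency is read from the fitted curve at half-maximal effect; plate controls were basal doxycycline-induced cells for no effect and cells given 10 µM MG132 for full effect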
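Concentration-response series (up to 46 uM) were applied to TMD8 dual-reporter cells for 4 h at 37C with doxycycline. Green/red ratio, after filter-overlap correction, defined %Activity; red signal alone was normalised to basal cells and zero luminescence.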
KCNH2 WT inh = KCNH2 (human, wildtype) channel inhibition; Q12809; U2OS, BacMam KCNH2, thallium flux FluxOr; hits give low values; activity change, % at 1.84 µM; hit rate 0.37% among 340,000; AID 720551;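 active = maximum activity change below -70%; inconclusive = maximum activity change between -70% and -50%; inactive = maximum activity change above -50%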; also: % is scaled to controls: 0 for no effect and ±100 for the full control effect
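U2OS cells were transduced with wild-type KCNH2 virus (2.03 x 10^8 / mL) for 4 h at room temperature, then cultured overnight at 37 C. Thallium flux was read with FluxOr dye. Rate constants were normalized to DMSO controls.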
KCNH2 3.1 inh = blocks the human KCNH2 3.1 channel isoform | U2OS KCNH2 3.1, thallium flux FluxOr; hits give low values | activity change, % (tested at about 1.8 µM) | hit rate 0.95% among 340,000;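 active = maximum activity change below -70%; inconclusive = maximum activity change from -70% to -50%; inactive = maximum activity change above -50%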;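 also: thallium influx rate constant from kinetic fluorescence after stimulation buffer; % is scaled to controls: 0 for no effect and ±100 for the full control effect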
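U2OS cells transduced with KCNH2 3.1 mutant virus (1.77 x 10^8 /mL, 4 h), plated overnight at 37 C, loaded 45 min with FluxOr dye plus Red40 quencher. Thallium flux rate constant from kinetic reads after stimulation buffer, normalised to controls.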
ALOX12 inh = blocks human arachidonate 12S-lipoxygenase; hit rate 1.1% among 580,000; Potency, µM (top dose mostly 108 µM), inactives show at the top dose activity change, negative = inhibition, usual class: inhibitors; purified 12hLO, xylenol orange hydroperoxide absorbance; active = well fitted inhibition curve with a large enough effect; inconclusive = small, poorly fitted or top-dose-only effect, or another doubt; inactive = no such curve, though single readings can be large or run the other way; also: potency is read from the fitted curve at half-maximal effect; % is scaled to controls: 0 for no effect and ±100 for the full control effect
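Hydroperoxide product was detected by ferrous iron/xylenol orange as the 573 to 405 nm absorbance ratio. Arachidonic acid at 40 uM (final) was turned over for 30 min at room temperature by 150 nM human 12hLO, pH 7.0 Hepes buffer, after 15 min compound preincubation.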
ClpP mod = qHTS Assay for Activators of ClpP. Potency, µM (titrated, usually from 57.5 µM), inactives show at the highest dose activity change, negative = active. AID 651965, 2013. hit rate 1.9% among 340,000. ATP-dependent Clp protease proteolytic subunit (Bacillus subtilis (strain 168)), P80244. purified B. subtilis ClpP, FRET peptide cleavage, 20 min; active = well fitted falling curve with a large enough effect; inconclusive = small, poorly fitted or top-dose-only effect; inactive = no such curve, though single readings can be large or run the other way; also: potency is read from the fitted curve at half-maximal effect; the source files actives as falling curves though it sought activators and does not explain the sign; nearly all actives have a fitted effect of over 65% in size
Target sequence (P80244 whole entry, looked up): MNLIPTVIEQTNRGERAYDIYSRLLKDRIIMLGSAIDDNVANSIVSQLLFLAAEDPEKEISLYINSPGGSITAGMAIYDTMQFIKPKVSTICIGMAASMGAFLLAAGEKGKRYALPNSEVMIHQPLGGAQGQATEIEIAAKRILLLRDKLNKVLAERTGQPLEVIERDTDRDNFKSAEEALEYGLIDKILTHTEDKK
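FRET quenching reversal measured ClpP activation: 10 microg/mL B. subtilis ClpP at pH 8 with the FRET-FV decapeptide, read at 430 nm after 320 nm excitation. The 20-min minus 0-min signal was scaled between DMSO/no-enzyme wells and ADEP (5.8 microM final).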
LDHA block = LDHA (human) enzyme inhibition. purified LDHA, NADH/diaphorase-resazurin fluorescence; hits give low values. activity change, % (values are at about 110 or 230 µM). hit rate 0.15% among 480,000. AID 1347041; in the data active = activity change below about -30%; inconclusive = mostly about -25% to -30%;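 also: plate controls were DMSO wells for no effect and wells without enzyme for full effect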
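Human LDH5 at 2 nM final in Tris HCl pH 7.4 with 0.06 mM NADH and 0.2 mM pyruvate, reacted 5 minutes at room temperature. Remaining NADH coupled via diaphorase/resazurin; resorufin fluorescence read at 0 and 20 minutes, normalized to enzyme-free and DMSO wells.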
* marks the source's active call; other numbers are inactive results; i = inactive; ? = inconclusive; nt = no result given; [ ] = dose if it differs, or a comment. The list is not random: actives were taken first. Their share in the collection is about 3%.

SMILES	Chronic BCR inh	KCNH2 WT inh	KCNH2 3.1 inh	ALOX12 inh	ClpP mod	LDHA block
O=S(=O)(c1ccc(Sc2ccc(Br)cc2)nc1)N1CCCCC1	nt	nt	nt	?	nt	-1
Cc1cccc(C(=O)Nc2ccc(C3(C(=O)NCCC(C)C)CCCCC3)cc2)c1	nt	nt	nt	7.9µM*	nt	-2
O=[N+]([O-])c1ccc(OCCCCN2CCCCC2)cc1	6%	58	-27	-23%	1%	2
CN(C)CCNc1ncnc2c1sc1nc(N3CCCC3)c3c(c12)CC(C)(C)OC3	10%	-2	0	1%	nt	1
COc1cccc2cc(-c3csc(-c4ccc(F)cc4)n3)c(=O)oc12	nt	nt	nt	?	nt	-7
COC(=O)c1sc(N)c(C#N)c1C	nt	nt	nt	4.5µM*	nt	1
O=C(Nc1cccc2ccccc12)/C(=C/c1cccc([N+](=O)[O-])c1)NC(=O)c1cccs1	-9%	-15	-89*	-1%	-2%	-15
CCCCCCOc1ccc(CNCc2cc(OC)c(OC)cc2OC)cc1	nt	nt	nt	?	nt	-14
O=C(C[n+]1cccc2ccccc21)c1ccc(F)cc1	nt	nt	nt	nt	-24%	nt
c1ccc2c(NC3CCCC3)nnc(NC3CCCC3)c2c1	10%	7	-82*	-23%	?	-8
Cc1cc(C)c(OCC(=O)Nc2cccc(-c3nc4ncccc4o3)c2)c(Br)c1	nt	nt	nt	41%	-16%	-23
COc1ccc(CN(C(=O)CSc2nnc(-c3c[nH]c4ccccc34)o2)c2ccc(F)cc2)cc1OC	?	-280*	-5	-1%	-9%	0
Cc1ccc(NC(=O)c2nc3ccccc3n(C)c2=O)cc1C	nt	nt	nt	?	nt	5
CCOC(=O)N1CCN(C(=O)c2cn(C)c(=O)c3c2c2ccccc2n3C)CC1	-3%	-4	-8	7%	14µM*	1
O=C(Nc1cccc(O)c1)C1CCCN1C(=O)OCc1ccccc1 (stereo not given)	-6%	-3	5	1%	28µM*	-7
O=S(=O)(Cc1ccccc1)C1CCCCC1O (stereo not given)	0%	-4	3	i	14µM*	-10
CCOC(=O)COc1ccccc1C1Nc2ccccc2C(=O)N1c1cccc(Cl)c1 (stereo not given)	?	8	-5	-10%	25µM*	3
c1cncc(-c2cc(-n3ccnc3)ncn2)c1	nt	nt	nt	45µM*	nt	nt
CCN1C=C(C(=O)OC)C(c2cccc(OC)c2OC)C(C(=O)OC)=C1	-7%	1	-4	-6%	32µM*	-2
O=C(O)CC(c1ccccc1)N1C(=O)c2ccccc2C1=O (stereo not given)	nt	-1	-76*	0%	2%	-4
Oc1ccc(N=Cc2ccc(O)c(O)c2)cc1	13%	1	-22	nt	-4%	39
O=C(/C=C/c1ccccc1)NC(=S)Nc1ccc(CN2CCOCC2)cc1	-1%	0	-85*	-21%	nt	-3
CCNC(=O)N1CCc2cc(OC)c(OC)cc2C1CNC(=O)c1ccccc1C (stereo not given)	nt	nt	nt	16%	nt	nt
CC(C)Cn1c(N)c(C(=O)COC(=O)c2cc(C3CC3)nc3ccccc23)c(=O)n(C)c1=O	?	-2	-19	3%	25µM*	1
Cc1ccc(C(=O)N/C(=C\c2cccs2)C(=O)NCCCN2CCOCC2)cc1	4%	-117*	-49	20%	nt	-8
SMILES	Chronic BCR inh	KCNH2 WT inh	KCNH2 3.1 inh	ALOX12 inh	ClpP mod	LDHA block
CCc1ccc(N(CC(=O)NC2CCCCC2)C(=O)CCC(=O)Nc2ccccn2)cc1	-2%	8	-1	-16%	16µM*	-13
Cc1ccc(NC(=O)c2ccc(NC(=O)N3CCSc4ncccc43)cc2)c(Cl)c1	nt	nt	nt	?	28µM*	-4
CCOC(=O)COc1c(OC)cc(Cl)cc1C1Nc2ccccc2C(=O)N1c1ccccc1 (stereo not given)	?	0	5	-11%	28µM*	-2
CCOC(=O)c1cc2cc(Oc3cccc(C)c3)ccc2[nH]1	nt	nt	nt	?	nt	9
Cc1ccc2cccc(NC(=O)C(C)Oc3ccc(Cl)c(C)c3)c2n1 (stereo not given)	nt	nt	nt	5%	nt	-5
COc1cc(C(=O)NC2CC(C)(C)Cc3c2cnn3-c2ccccc2)cc(OC)c1OC (stereo not given)	0%	5	-15	10%	nt	-1
Cc1ccc(C)c(-n2sc3ccc(F)cc3c2=O)c1	?	-8	4	1.6µM*	1%	-12
CC1=C(C(N)=O)C(c2ccccn2)n2nc(-c3ccccc3Cl)nc2N1 (stereo not given)	-8%	-146*	-170*	384%	-2%	-7
CC1(C)CCC(=O)N2CC[C@H]3C[C@H](OC(=O)Nc4ccccc4)C[C@@H]1[C@H]32	?	-6	6	11%	0%	1
Cc1cc(N2CCCC2)n2nc(-c3ccccc3C)nc2n1	nt	nt	nt	34%	nt	12
CCCCN(CC)S(=O)(=O)c1ccc(C(=O)N(CCCN(C)C)c2nc3cc(C)cc(C)c3s2)cc1	-13%	-11	-1	?	nt	1
CCn1nc(C(=O)Nc2ccc(OC)c(NC(C)=O)c2)c2ccccc2c1=O	nt	nt	nt	-5%	nt	7
COCC(C)NCC(=O)NC(C)CCc1ccccc1 (stereo not given)	4%	-1	5	?	-4%	-30*
c1ccc(OCCOCCN2CCN(C(c3ccccc3)c3ccccc3)CC2)cc1	?	-78*	-86*	?	-3%	-14
COC(=O)c1cc(OC)c(OC)cc1NC(=O)CC1CCCCC1	?	-5	4	-9%	28µM*	-6
CCOc1ccccc1C(=O)Nc1c(C(=O)Nc2ccc(F)cc2)oc2ccccc12	nt	nt	nt	-8%	32µM*	-5
O=S(=O)(Nc1cccc(C#Cc2cccs2)c1)c1cccs1	nt	nt	nt	?	nt	2
CC(=O)NCc1ccc(C(=O)OC/C=C/c2ccccc2)cc1	nt	nt	nt	-22%	nt	-1
COc1cccc(C(=O)C2CCCN(Cc3ccc(OC)c(Cn4cncn4)c3)C2)c1 (stereo not given)	0%	13	-3	4%	nt	-9
Cc1ncsc1C(=O)N1N=C2/C(=C/c3ccc(N4CCOCC4)cc3)CCCC2C1c1ccc(N2CCOCC2)cc1 (stereo not given)	4%	-15	-4	nt	-1%	-2
COc1cccc(Cn2c(=O)c(-c3cn(C)c4ccccc34)nc3cnc(OC)nc32)c1	nt	nt	nt	40µM*	nt	nt
Cc1ccc2cc(CCl)c(Cl)nc2c1C	nt	nt	nt	4.5µM*	nt	10
COc1cc(/C=c2\s/c(=C\C(=O)C(C)(C)C)[nH]c2=O)cc(Cl)c1OC(C)C	nt	nt	nt	-1%	nt	18
N#CCN(CC#N)C(=O)Cc1cccs1	nt	nt	nt	32µM*	nt	-11
